# Compounds with a hit are over-represented: about 3.2% of the library has one in this group of screens.
# CBFb-RUNX1 inh = inhibitors of human CBF-beta and RUNX1 interaction; 230,000 tested, under 10 active; Q01196+Q13951; Potency, µM (highest dose often 59.8 µM), for the others: at the highest dose activity, negative = inhibition, usual class: inhibitors; AlphaScreen CBFb-His/RUNX1-biotin binding, biochemical; also: % of control where 0% means no effect
#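 AlphaScreen proximity signal reports loss of binding between His-tagged CBF-beta and biotin-labelled RUNX1, each at 30 nM. Proteins are pre-associated for 20 minutes, compounds added for 15 minutes, then beads for 90 minutes, all at ambient temperature.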
# Tau fibril FP = blocks human tau fibril formation measured by polarization. Potency, µM (highest dose often 57.7 µM), inactives show at the top dose activity, negative = inhibition, usual class: inhibitors. P10636. 0.39% of 280,000 active. K18 P301L tau heparin fibrillization, Alexa594 FP, 6 h; also: potency is read from the fitted curve at half-maximal effect; % is scaled to controls: 0 for no effect and ±100 for the full control effect; nearly all actives have a fitted effect of over 55% in size
# Target sequence (P10636 561-689 P618L limits assumed): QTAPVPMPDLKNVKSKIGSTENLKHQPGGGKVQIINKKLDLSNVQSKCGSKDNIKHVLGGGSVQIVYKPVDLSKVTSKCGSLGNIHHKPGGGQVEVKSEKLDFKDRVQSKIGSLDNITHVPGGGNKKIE
#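 Recombinant K18 P301L […], labeled with Alexa 594 at 0.24 uM over 15 uM unlabeled; heparin inducer 20 uM final; 37 C, 6 hr; FP endpoint.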
# LMNA splice mod = changes lamin A minigene splicing in HeLa cells. HeLa LMNA splicing GFP/RFP minigene ratio, 48 h. Potency, µM (top dose mostly 46.1 µM), for the others: at the highest dose ratio change, negative = inhibition, hits mostly inhibitors. 0.01% of 200,000 active; active = well fitted inhibition curve with a large enough effect in the signal ratio, with a control signal flat, not every such curve was filed as active; inconclusive = small, poorly fitted or top-dose-only effect, or effect the other way, or a change in a side signal; the % refers to the signal ratio; also: potency is read from the fitted curve at half-maximal effect; % is scaled to controls: 0 for no effect and ±100 for the full control effect
#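 Read-out is the ratio of GFP to DsRed2 object intensity, acquired by 488 nm laser-scanning cytometry on HeLa lamin A-EGFP minigene reporter cells. Compound incubation 48 hrs at 37 °C in Opti-MEM with 2% FBS; DMSO 0.5% final.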
# Tau ThT inhib = tau fibrillization inhibition (ThT binding) | P10636 | recombinant tau K18 P301L, heparin-induced fibrillization, ThT fluorescence | Potency, µM (top dose mostly 57.4 µM), for the others: top-dose activity, negative = inhibition, most hits filed as inhibitors | 2.1% of 270,000 active | AID 1460; also: potency is read from the fitted curve at half-maximal effect; % is scaled to controls: 0 for no effect and ±100 for the full control effect; nearly all actives have a fitted effect of over 55% in size
#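 Heparin-induced fibrillization of the P301L-mutant K18 repeat-domain fragment of human tau was followed by ThT binding in quantitative high-throughput format.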
# JMJD2E inh = JMJD2E (human) inhibition | AID 2147 | Potency, µM (titrated, usually from 57.1 µM), without a hit: top-dose activity change, negative = inhibition, usual class: inhibitors | B2RXH2 | 1.6% of 230,000 active | JMJD2E catalytic domain, FDH-coupled NADH fluorescence (FDH is formaldehyde dehydrogenase);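 also: potency is read from the fitted curve at half-maximal effect; 0% = wells with enzyme and -100% = buffer wells without enzyme; nearly all actives have a fitted effect of over 50% in size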
# Target sequence (B2RXH2 1-337 limits assumed): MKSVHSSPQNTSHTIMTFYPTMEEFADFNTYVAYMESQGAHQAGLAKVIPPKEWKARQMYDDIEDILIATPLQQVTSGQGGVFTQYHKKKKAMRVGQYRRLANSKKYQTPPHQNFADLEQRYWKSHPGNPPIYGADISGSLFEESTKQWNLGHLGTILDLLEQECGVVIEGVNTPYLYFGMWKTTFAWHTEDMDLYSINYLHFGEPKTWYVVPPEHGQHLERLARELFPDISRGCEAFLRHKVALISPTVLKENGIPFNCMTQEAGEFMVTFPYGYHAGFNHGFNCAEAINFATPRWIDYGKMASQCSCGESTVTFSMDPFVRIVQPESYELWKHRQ
# Tau fluor counter = counter-screen for tau fibril formation inhibitors | tau K18 P301L Alexa594 fluorescence, heparin fibrillization | Potency, µM (titrated, usually from 57.7 µM), for the others: top-dose activity change, negative = decrease | 0.93% of 280,000 active; also: potency is read from the fitted curve at half-maximal effect; % is scaled to controls: 0 for no effect and ±100 for the full control effect; nearly all actives have a fitted effect of over 55% in size
#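 Human tau K18 P301L (15 uM unlabeled, 0.24 uM Alexa 594-labeled) in 100 mM sodium acetate pH 7 with 20 uM heparin, 6 hr at 37 C. ThT 30 uM added, 1 hr ambient; Alexa 594 FP and total fluorescence read at 555/632 nm.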
# Starred values were filed as active, the others as inactive; ? = inconclusive; · = not tested or not shown; [ ] = remark or other dose. Unless noted, calls follow the shape of the dose curve; as a rule, active = well fitted curve in the direction sought with a large enough effect; inconclusive = small, poorly fitted or top-dose-only effect, or another doubt; inactive = no such curve, though single readings can be large; an effect the other way counts as inactive or inconclusive.
SMILES,CBFb-RUNX1 inh,Tau fibril FP,LMNA splice mod,Tau ThT inhib,JMJD2E inh,Tau fluor counter
Cc1ccc2nc(/C(C#N)=C\c3ccc(Oc4ccc(C(F)(F)F)cc4[N+](=O)[O-])cc3)[nH]c2c1,-6%,-4%,-8%,?,-10%,?
Cc1cccc(NC(=S)Nc2cccc(C(F)(F)F)c2)n1,-17%,-12%,?,-1%,2%,-12%
O=C(O)c1ccc(N/N=C/c2ccnc3ccccc23)cc1,3%,6%,·,5µM*,-6%,?
COc1cccc(NS(=O)(=O)c2ccc3c(c2)C2C=CCC2C(c2ccc(C(=O)O)cc2)N3)c1 (centres undefined),-3%,?,3%,14µM*,?,13µM*[quencher]
COc1ccc(C(=O)Oc2ccc(/C=N/NC(=O)c3ccccc3OC)cc2[N+](=O)[O-])cc1,2%,-14%,-5%,?,1%,-8%
COc1ccc(/C=C2\CCc3c2nc2ccccc2c3C(=O)O)cc1OC,-1%,9%,·,?,?,-15%
O=C(CCc1ccc(S(=O)(=O)N2CCOCC2)cc1)N/N=C/c1ccc(O)c(O)c1O,?,?,16%,25µM*,10µM*,-30%
CC(=O)n1c2ccccc2c2nc(NC(C)C)sc21,-11%,?,-3%,22µM*,-10%,-26%
CCCCOc1cc(C(=O)NCCN(CC)CC)c2ccccc2n1,6%,5%,?,-5%,32µM*,-12%
Cn1c(N)c(C(=O)COC(=O)c2cc(-c3ccccc3)nc3ccccc23)c(=O)n(Cc2ccccc2)c1=O,-7%,14µM*,-2%,-1%,?,?
COc1cc(/C=C2/C(C)=C(C#N)c3nc(N)c(C#N)c(C)c32)ccc1OCC(=O)O,-23%,?,1%[46 µM],14µM*,?,?
CCN1/C(=N\N)c2cccc3cccc1c23,-1%,6%,·,7.9µM*,9%,?
CC(=O)c1cc(-c2ccccc2)n(CC(=O)N2CCC(N3CCCCC3)CC2)c1C,9%,2%,-1%,-10%,-4%,0%
Cc1ccc2[nH]c3c(c2c1)CN(C(=O)CN1CCN(C(=O)c2ccco2)CC1)CC3,3%,5%,·,-10%,-3%,-6%
O=c1cc(-c2ccccc2)[nH]n1-c1nc2ccccc2[nH]1,1%,?,-14%,25µM*,?,?
CCc1ccc(C2CC(=O)c3c([nH]c(C(=O)OC4CCCC4)c3C)C2)cc1 (centres undefined),·,-15%,·,-4%,·,-13%
CC(=O)CC(=O)Nc1ccccc1,11%[21.7 µM],·,·,·,·,·
CCCOC(=O)c1ccc(Oc2cn[nH]c2-c2ccc(OC)cc2O)cc1,-3%,?,?,?,-2%,11µM*[quencher]
COc1ccc(/C=C2\SC(=S)N(NC(=O)c3ccncc3)C2=O)cc1OC,5%,2%,-17%[46 µM],?,-2%,-5%
CCOC(=O)c1nnc(-c2ccccc2)nc1Oc1ccccc1Cl,4%,8%,-2%,14µM*,7%,?
COc1ccc(NC(=O)c2ccc(NC(=O)CCS(=O)(=O)c3cccs3)cc2)cc1OC,·,5%,·,?,·,?
O=C(CCn1c(=O)c2cccn2c2cccnc21)Nc1ccccc1Br,·,-4%,·,1%,·,4%
Cc1c(C(=O)Nc2nc3ccccc3[nH]2)oc2ccccc12,7%,1%,?,-7%,3.2µM*,-19%
Cc1cccc(N2CCN(C(=O)Cn3c(=O)c4cccn4c4ccc(F)cc43)CC2)c1C,·,-5%,-18%[46 µM],-8%,·,-9%
O=C(Nc1cc(Sc2nc3ccccc3s2)cc([N+](=O)[O-])c1)c1ccccc1,-10%,5%,?,0%,-9%,4µM*[quencher]
SMILES,CBFb-RUNX1 inh,Tau fibril FP,LMNA splice mod,Tau ThT inhib,JMJD2E inh,Tau fluor counter
Cc1cc(NC(=O)CSc2nc3c([nH]c4ccccc43)c(=O)n2-c2cccc(Cl)c2)no1,·,0%,?,10%,·,-5%
Cc1noc(/C=C/Nc2ccc(F)cc2F)c1[N+](=O)[O-],0%,0%,?,3.2µM*,-1%,-18%
Cc1ccc(NC(=S)N=Nc2c(O)[nH]c3ccccc23)cc1,-16%,?,?,?,8%,?
CN(C)S(=O)(=O)c1cccc(NC(=S)N/N=C/c2cc(Br)ccc2O)c1,?,?,·,?,10µM*,7.9µM*[quencher]
O=C1Nc2ccc(Br)cc2/C1=C/C1CC=CCC1 (centres undefined),-3%,?,·,?,-11%,?
C/C(=N\OCc1nc2ccccc2c(=O)n1/N=C/c1cc(C)cc([N+](=O)[O-])c1O)c1ccccc1,?,-2%,·,4µM*,14µM*,?
CC(=O)c1c(N=CN(C)C)nc(C)nc1-c1ccccc1,2%,-4%,-2%,2%,1%,1%
Oc1ccc(/C=N/Nc2nc(-c3ccc(Cl)cc3)cc(C(F)(F)F)n2)cc1,-12%,?,?,18µM*,-1%,25µM*[quencher]
COc1cc(OC)c(NC(=O)Nc2sc3nc4n(c(=O)c3c2C)CCC(C)CC4)cc1Cl (centres undefined),·,11%,·,?,·,4µM*[quencher]
Cc1nn(-c2ccccc2)c2c1C1(C(=O)N(C(C)C)c3ccccc31)C(C#N)=C(N)O2 (centres undefined),-7%,?,0%,25µM*,-12%,?
CCOc1ccc(-n2c(Cc3ccccc3)nnc2SCc2nc(-c3cccs3)no2)cc1,·,9%,·,-16%,·,-23%
C[C@H](NC(=O)CNC(=O)[C@@H](NC(=O)[C@H](Cc1ccccc1)NC(=O)CNC(=O)CNC[C@@H](N)Cc1ccccc1)[C@@H](C)O)C(=O)N[C@@H](CCCN=C(N)N)C(=O)N[C@@H](CCCCN)C(=O)N[C@@H](CO)C(=O)N[C@@H](C)C(=O)N[C@@H](CCCN=C(N)N)C(=O)N[C@@H](CCCCN)C(N)=O,14%,·,·,·,·,·
CCC1CN(C(=O)Nc2cc(OC)cc(OC)c2)c2ccccc2S1 (centres undefined),·,-5%,-16%[46 µM],-15%,·,-26%
O=c1ccc2ccc(OS(=O)(=O)O)cc2o1,7%,·,·,·,·,·
COc1cc([N+](=O)[O-])cc(/C=N/NC(=O)CSc2nnc(-c3ccccc3)n2C)c1O,5%,1%,·,·,20µM*,-5%

# High-throughput results (PubChem BioAssay)
